Results filed as inconclusive are left out. Active and inactive are the calls of the source. Calls follow the shape of the dose curve; as a rule, active = well fitted curve in the direction sought with a large enough effect in the repeat runs; inconclusive = weak or mixed curves; inactive = no such curve, though single readings can be large; an effect the other way counts as inactive or inconclusive.
Experiments:
[1] = Human pregnane X receptor (PXR) small molecule agonists, qHTS cell viability counter screen (AID 1346977); also: nearly all actives have a fitted effect of over 50% in size
Summary of the method: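 HepG2 cells stably carrying the PXR-Luc reporter are cultured with 5% charcoal-stripped FBS and treated with compounds for 24hr. CellTiter-Fluor is added at 23hr and fluorescence is read after 1hr.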

[2] = Caspase-3/7 induction in HepG2 cells by small molecules, qHTS assay (AID 1346978); also: nearly all actives have a fitted effect of over 15% in size
Summary of the method: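 Wild-type HepG2 cells (2,000/well) were settled 5 h at 37 C, 5% CO2, then exposed to compounds in DMSO for 17 h. Caspase-3/7 activity was read by luminescence 30 min after adding Caspase-Glo 3/7 reagent at room temperature.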

[3] = Caspase-3/7 induction in CHO-K1 cells by small molecules, qHTS cell viability counter screen (AID 1346979); also: nearly all actives have a fitted effect of over 35% in size
Summary of the method: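 Seeding: 1,500 CHO-K1 cells/well. Rest: 5hr, 37C. Treatment: compounds in DMSO, 16hr. Read: CellTiter-Fluor, 1hr, fluorescence.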

[4] = Caspase-3/7 induction in CHO-K1 cells by small molecules, qHTS assay (AID 1346980); also: nearly all actives have a fitted effect of over 15% in size
Summary of the method: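 Wild-type cells were seeded at 1,500 per well and settled 5 hr at 37 C, 5% CO2, then exposed to DMSO-dissolved compounds for 17 hr. Caspase-Glo 3/7 reagent was added, and luminescence was read after 30min at room temperature.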

[5] = Caspase-3/7 induction in HepG2 cells by small molecules, qHTS cell viability counter screen (AID 1346981); also: series mostly up to about 92 µM; nearly all actives have a fitted effect of over 30% in size
Summary of the method: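 Fluorescence read-out of live-cell protease activity (CellTiter-Fluor) after 1 hr with reagent. This was measured in the same wells as the caspase-3/7 luminescence, on HepG2 cells exposed to DMSO-dissolved compounds for 16 hr at 37 C.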

[6] = target: Cytochrome P450 2D6 (Homo sapiens) (UniProt P10635); assay: Cytochrome P450 Family 2 Subfamily D Member 6 (CYP2D6) small molecule antagonists: luciferase reporter qHTS assay (AID 1671196); also: nearly all actives have a fitted effect of over 50% in size; also: potency is read from the fitted curve at half-maximal effect; as to activity change, negative = inhibition: series mostly up to about 120 µM
Summary of the method: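 Luminogenic proluciferin substrate, CYP2D6 enzyme; 10 min RT preincubation with compound, NADPH regeneration system added, 1 h RT. Stop/detection reagent, 20 min RT, luminescence read (RLU). Signal proportional to CYP activity.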

[7] = target: Cytochrome P450 1A2 (Homo sapiens) (UniProt P05177); assay: Cytochrome P450 Family 1 Subfamily A Member 2 (CYP1A2) small molecule antagonists: luciferase reporter qHTS assay (AID 1671199); also: nearly all actives have a fitted effect of over 50% in size; also: potency is read from the fitted curve at half-maximal effect; as to activity change, negative = inhibition: series mostly up to about 120 µM
Summary of the method: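 Luminescence readout (relative luminescence units) after luciferin detection reagent, 20 min RT. Preceded by 1 h room-temperature CYP1A2 reaction with NADPH regeneration solution following 10 min compound preincubation with enzyme and proluciferin substrate. Furafylline positive control.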

[8] = target: Voltage-gated inwardly rectifying potassium channel KCNH2 (Homo sapiens) (UniProt Q12809); assay: Human Ether-a-go-go-Related Gene (hERG) channel small molecule antagonists: fluorescence cell-based qHTS assay (AID 1671200);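 also: hERG-expressing U2OS cells given a thallium stimulus after FluxOR II dye loading; series mostly up to about 77 µM; nearly all actives have a fitted effect of over 50% in size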
Summary of the method: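 First, 1000 cells per well are seeded and cultured overnight at 37 C. Next, FluxOR II dye is loaded for 1 h at room temperature, protected from light. After 10 more minutes, stimulus is added and fluorescence is read.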

[9] = target: Nuclear receptor subfamily 1 group I member 2 (Homo sapiens) (UniProt O75469); assay: Human pregnane X receptor (PXR) small molecule agonists, qHTS assay (AID 1346982); also: nearly all actives have a fitted effect of over 35% in size; also: potency is read from the fitted curve at half-maximal effect
Summary of the method: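 HepG2 PXR-Luc reporter line, 5% charcoal-stripped FBS; 5 hr pre-incubation, compound (DMSO) 24 hr at 37 C/5% CO2; ONE-Glo 30 min RT; luminescence read-out.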

[10] = target: Cytochrome P450 2C19 (Homo sapiens) (UniProt P33261); assay: Cytochrome P450 Family 2 Subfamily C Member 19 (CYP2C19) small molecule antagonists: luciferase reporter qHTS assay (AID 1671197); also: nearly all actives have a fitted effect of over 65% in size; also: potency is read from the fitted curve at half-maximal effect; as to activity change, negative = inhibition: series mostly up to about 120 µM
Summary of the method: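 Light output is proportional to CYP2C19 activity: proluciferin substrate is converted to luciferin, then detected by a luciferin detection reagent that also stops the 1 h, 37C NADPH-driven reaction. Ketoconazole serves as positive control.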

[11] = target: Cytochrome P450 2C9 (Homo sapiens) (UniProt P11712); assay: Cytochrome P450 Family 2 Subfamily C Member 9 (CYP2C9) small molecule antagonists: luciferase reporter qHTS assay (AID 1671198); also: nearly all actives have a fitted effect of over 50% in size; also: potency is read from the fitted curve at half-maximal effect; as to activity change, negative = inhibition: series mostly up to about 120 µM
Summary of the method: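 CYP2C9 activity was measured with a P450-Glo proluciferin substrate. Enzyme–substrate mix was held with compound for 10 min at room temperature, then NADPH regeneration solution was added for 1 h at 37C. Luciferin product was read as luminescence.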

[12] = target: Cytochrome P450 3A4 (Homo sapiens) (UniProt P08684); assay: Cytochrome P450 Family 3 Subfamily A Member 4 (CYP3A4) small molecule antagonists: luciferase reporter qHTS assay (AID 1671201); also: nearly all actives have a fitted effect of over 50% in size; also: potency is read from the fitted curve at half-maximal effect; as to activity change, negative = inhibition: series mostly up to about 120 µM
Summary of the method: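 Enzyme and proluciferin substrate are mixed with test chemicals for 10 min, then NADPH regeneration system drives turnover for 1 h at room temperature. A detection reagent halts the reaction; luminescence after 20 min gives relative activity.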

[13] = target: Nuclear receptor subfamily 1 group I member 2 (Rattus norvegicus) (UniProt Q9R1A7); assay: Rat pregnane X receptor (rPXR) activation by small molecules, qHTS assay (AID 1346983); conditions: rPXR luciferase reporter cells, One-Glo luminescence, 24 h; stronger effect = higher value; also: nearly all actives have a fitted effect of over 20% in size
Summary of the method: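 Cell-based rPXR luciferase reporter assay, 2,000 cells per well, rested 5hr at 37 C before compound addition in DMSO, then 24 hr at 37 C. One-Glo reagent was added and luminescence read after 30 min at room temperature.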

[14] = target: Nuclear receptor subfamily 1 group I member 2 (Homo sapiens) (UniProt O75469); assay: CYP3A4 induction through human pregnane X receptor (PXR) by small molecules, qHTS assay (AID 1346984); also: nearly all actives have a fitted effect of over 40% in size
Summary of the method: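 HepG2-derived DPX-2 line carrying PXR plus a CYP3A4-promoter luciferase reporter; cells plated 5 hr, compound-exposed 24 hr at 37C. CYP3A4 activity probed with 3uM (final) Luciferin-IPA for 3hr, then luciferase read after One-Glo.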

[15] = target: Nuclear receptor subfamily 1 group I member 2 (Homo sapiens) (UniProt O75469); assay: Human pregnane X receptor (PXR) activation by small molecules, qHTS assay (AID 1346985); also: nearly all actives have a fitted effect of over 40% in size
Summary of the method: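 DPX-2 cells (HepG2 co-transfected with a PXR response element and a CYP3A4-promoter luciferase construct) were seeded at 2,000 per well, rested 5 hr at 37C, then exposed to DMSO-dissolved compounds for 24 hr. Activation was read as luciferase luminescence.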
% is scaled to controls: 0 for no effect and ±100 for the full control effect.

Sequence of Nuclear receptor subfamily 1 group I member 2 (Rattus norvegicus) (Q9R1A7 whole entry, looked up): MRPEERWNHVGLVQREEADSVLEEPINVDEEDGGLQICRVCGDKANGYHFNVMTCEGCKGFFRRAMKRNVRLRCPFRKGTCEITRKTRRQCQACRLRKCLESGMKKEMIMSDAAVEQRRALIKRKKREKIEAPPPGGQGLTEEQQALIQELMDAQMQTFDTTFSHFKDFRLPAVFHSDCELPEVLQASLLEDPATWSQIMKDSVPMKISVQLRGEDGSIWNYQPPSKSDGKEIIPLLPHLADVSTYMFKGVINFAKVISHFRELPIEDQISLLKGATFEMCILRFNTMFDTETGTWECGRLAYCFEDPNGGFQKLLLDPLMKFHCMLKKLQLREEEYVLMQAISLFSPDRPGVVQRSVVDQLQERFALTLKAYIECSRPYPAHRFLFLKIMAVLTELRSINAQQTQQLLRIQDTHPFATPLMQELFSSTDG
Sequence of Nuclear receptor subfamily 1 group I member 2 (Homo sapiens) (O75469 whole entry, looked up): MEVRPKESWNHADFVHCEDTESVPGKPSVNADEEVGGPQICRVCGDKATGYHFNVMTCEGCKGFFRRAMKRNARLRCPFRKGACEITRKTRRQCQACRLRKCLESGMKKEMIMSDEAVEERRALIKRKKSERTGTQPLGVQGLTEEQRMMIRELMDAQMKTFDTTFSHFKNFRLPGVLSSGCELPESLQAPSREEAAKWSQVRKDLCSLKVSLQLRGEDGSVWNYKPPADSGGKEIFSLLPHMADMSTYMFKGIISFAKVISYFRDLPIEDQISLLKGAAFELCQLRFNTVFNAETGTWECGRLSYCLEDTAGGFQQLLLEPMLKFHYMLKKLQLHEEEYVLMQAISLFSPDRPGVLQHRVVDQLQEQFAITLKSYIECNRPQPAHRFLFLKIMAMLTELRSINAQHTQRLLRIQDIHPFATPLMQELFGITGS
Sequence of Cytochrome P450 2D6 (Homo sapiens) (P10635 whole entry, looked up): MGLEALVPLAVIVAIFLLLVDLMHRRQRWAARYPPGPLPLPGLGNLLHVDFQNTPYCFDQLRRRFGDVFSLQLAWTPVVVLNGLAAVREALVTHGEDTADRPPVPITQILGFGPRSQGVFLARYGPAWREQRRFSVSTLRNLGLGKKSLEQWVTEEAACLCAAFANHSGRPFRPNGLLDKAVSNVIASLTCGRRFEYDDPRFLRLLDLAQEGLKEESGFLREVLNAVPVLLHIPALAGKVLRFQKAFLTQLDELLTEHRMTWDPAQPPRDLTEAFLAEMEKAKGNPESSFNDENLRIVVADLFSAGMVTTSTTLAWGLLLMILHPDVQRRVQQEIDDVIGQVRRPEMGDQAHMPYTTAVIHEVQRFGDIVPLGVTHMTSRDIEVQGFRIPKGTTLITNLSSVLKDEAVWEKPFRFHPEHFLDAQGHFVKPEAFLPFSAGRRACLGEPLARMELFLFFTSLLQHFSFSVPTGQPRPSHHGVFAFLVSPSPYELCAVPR
Sequence of Cytochrome P450 1A2 (Homo sapiens) (P05177 whole entry, looked up): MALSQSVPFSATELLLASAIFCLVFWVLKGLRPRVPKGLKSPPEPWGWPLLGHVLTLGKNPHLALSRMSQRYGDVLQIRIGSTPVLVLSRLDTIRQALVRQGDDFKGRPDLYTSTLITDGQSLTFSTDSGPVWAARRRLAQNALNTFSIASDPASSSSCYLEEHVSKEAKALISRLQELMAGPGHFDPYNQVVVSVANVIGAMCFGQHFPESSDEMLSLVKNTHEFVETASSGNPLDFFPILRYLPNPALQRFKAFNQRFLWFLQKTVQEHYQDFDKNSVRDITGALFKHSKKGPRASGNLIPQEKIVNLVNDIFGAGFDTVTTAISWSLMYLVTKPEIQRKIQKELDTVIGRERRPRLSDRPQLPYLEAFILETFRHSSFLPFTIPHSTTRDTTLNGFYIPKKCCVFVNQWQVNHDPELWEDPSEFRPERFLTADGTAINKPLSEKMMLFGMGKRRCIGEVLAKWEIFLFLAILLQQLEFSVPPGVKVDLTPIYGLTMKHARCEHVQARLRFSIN
Sequence of Cytochrome P450 3A4 (Homo sapiens) (P08684 whole entry, looked up): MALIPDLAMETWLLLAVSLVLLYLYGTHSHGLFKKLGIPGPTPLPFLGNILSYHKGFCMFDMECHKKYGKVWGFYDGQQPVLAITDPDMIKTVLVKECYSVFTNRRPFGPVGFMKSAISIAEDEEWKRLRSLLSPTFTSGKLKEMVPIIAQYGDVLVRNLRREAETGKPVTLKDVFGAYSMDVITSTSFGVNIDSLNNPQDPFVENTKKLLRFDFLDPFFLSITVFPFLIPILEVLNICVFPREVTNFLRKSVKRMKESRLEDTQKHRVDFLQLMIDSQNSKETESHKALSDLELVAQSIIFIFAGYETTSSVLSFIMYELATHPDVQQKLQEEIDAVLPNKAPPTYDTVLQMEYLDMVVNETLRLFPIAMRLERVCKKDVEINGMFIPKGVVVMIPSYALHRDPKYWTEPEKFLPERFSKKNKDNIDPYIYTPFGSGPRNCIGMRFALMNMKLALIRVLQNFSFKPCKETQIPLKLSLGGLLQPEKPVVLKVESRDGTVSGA
Sequence of Cytochrome P450 2C9 (Homo sapiens) (P11712 whole entry, looked up): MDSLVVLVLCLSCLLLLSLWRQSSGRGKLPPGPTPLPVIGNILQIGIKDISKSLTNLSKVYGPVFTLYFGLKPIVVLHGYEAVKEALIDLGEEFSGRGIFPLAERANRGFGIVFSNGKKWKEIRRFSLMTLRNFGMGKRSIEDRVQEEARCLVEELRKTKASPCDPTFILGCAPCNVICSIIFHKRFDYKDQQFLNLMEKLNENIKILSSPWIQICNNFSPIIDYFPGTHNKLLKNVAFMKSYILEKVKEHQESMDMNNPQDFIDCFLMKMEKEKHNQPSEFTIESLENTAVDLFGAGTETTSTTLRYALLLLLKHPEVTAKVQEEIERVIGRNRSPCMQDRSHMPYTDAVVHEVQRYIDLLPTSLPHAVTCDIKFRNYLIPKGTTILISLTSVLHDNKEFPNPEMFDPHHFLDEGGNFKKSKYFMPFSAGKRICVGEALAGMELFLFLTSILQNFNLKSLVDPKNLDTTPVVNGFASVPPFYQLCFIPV
Sequence of Cytochrome P450 2C19 (Homo sapiens) (P33261 whole entry, looked up): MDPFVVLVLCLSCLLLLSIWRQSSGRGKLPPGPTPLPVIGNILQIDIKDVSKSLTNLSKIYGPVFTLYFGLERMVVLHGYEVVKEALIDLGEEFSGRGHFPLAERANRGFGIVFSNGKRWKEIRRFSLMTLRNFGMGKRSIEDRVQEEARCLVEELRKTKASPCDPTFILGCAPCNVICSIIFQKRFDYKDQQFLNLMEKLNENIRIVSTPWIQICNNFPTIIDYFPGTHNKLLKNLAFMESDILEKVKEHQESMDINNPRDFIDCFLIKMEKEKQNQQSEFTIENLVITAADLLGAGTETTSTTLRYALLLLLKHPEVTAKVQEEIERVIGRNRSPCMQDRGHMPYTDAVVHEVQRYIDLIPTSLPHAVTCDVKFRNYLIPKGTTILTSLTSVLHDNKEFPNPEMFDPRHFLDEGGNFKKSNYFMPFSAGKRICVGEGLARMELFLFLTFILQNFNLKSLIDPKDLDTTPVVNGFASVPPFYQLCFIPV
Sequence of Voltage-gated inwardly rectifying potassium channel KCNH2 (Homo sapiens) (Q12809 whole entry, looked up): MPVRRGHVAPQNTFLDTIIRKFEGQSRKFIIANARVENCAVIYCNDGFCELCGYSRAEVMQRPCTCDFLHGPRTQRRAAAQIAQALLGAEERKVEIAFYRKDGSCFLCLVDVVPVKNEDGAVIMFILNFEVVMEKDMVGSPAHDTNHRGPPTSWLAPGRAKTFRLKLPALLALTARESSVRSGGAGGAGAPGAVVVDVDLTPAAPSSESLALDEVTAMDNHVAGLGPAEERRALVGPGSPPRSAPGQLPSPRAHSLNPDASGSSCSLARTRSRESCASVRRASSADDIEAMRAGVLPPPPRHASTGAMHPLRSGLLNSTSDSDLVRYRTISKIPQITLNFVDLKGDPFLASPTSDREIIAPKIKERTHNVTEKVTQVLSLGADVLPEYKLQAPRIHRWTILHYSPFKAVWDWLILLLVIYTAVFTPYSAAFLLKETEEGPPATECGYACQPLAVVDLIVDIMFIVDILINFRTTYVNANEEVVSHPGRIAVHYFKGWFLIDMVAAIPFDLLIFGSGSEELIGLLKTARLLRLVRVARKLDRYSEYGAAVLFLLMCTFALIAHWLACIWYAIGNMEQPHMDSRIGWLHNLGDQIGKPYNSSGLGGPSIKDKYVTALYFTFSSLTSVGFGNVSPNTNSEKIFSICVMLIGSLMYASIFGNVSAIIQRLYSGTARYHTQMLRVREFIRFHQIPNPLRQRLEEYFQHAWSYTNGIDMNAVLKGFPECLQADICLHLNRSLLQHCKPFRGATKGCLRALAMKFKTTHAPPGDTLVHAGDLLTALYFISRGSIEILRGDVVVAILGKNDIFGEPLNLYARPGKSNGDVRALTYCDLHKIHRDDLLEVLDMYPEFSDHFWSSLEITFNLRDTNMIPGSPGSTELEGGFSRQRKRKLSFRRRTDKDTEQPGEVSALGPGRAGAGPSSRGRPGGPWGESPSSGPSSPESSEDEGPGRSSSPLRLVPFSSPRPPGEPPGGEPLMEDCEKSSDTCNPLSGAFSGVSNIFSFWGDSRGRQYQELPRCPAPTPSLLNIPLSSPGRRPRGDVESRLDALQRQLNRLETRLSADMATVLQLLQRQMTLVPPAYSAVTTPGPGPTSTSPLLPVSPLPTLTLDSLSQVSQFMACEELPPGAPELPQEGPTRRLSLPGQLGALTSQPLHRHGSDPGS

CCC(CC)CO
inactive: Potency [1] | Potency [2] | Potency [3] | outcome [4] | Potency [5] | Potency [6] | Potency [7] | Potency [8]

CCC(C=O)CC
inactive: Potency [1] | Potency [2] | Potency [3] | outcome [4] | Potency [9] | Potency [6] | Potency [10] | Potency [11] | Potency [8]

CCCCCCCCCCCCCC
inactive: Potency [1] | Potency [2] | Potency [3] | outcome [4] | Potency [9] | Potency [6] | Potency [10] | Potency [8] | Potency [12]

COc1ccc(C2CNC(=O)C2)cc1OC1CCCC1 (centres undefined)
active: Potency [7] 13.8 µM
inactive: Potency [1] | Potency [2] | Potency [3] | outcome [4] | Potency [5] | max activation [13] -2.12% | Potency [6] | Potency [10] | Potency [11] | Potency [8] | Potency [12]

Nc1nnc(-c2cccc(Cl)c2Cl)c(N)n1
inactive: Potency [1] | Potency [2] | Potency [3] | outcome [4] | Potency [5] | Potency [10] | Potency [11] | Potency [7] | Potency [8]

Cc1cc(NC(=O)C2=C(O)c3ccccc3S(=O)(=O)N2C)no1
inactive: Potency [1] | Potency [2] | Potency [3] | outcome [4] | Potency [5] | Potency [10] | Potency [8]

C=C(C)C(=O)OCCOP(=O)(O)OCCOC(=O)C(=C)C
inactive: Potency [1] | Potency [2] | Potency [3] | outcome [4] | Potency [9] | Potency [6] | Potency [10] | Potency [11] | Potency [7]

CC(C)=O
inactive: Potency [1] | Potency [2] | Potency [3] | outcome [4] | Potency [5] | max activation [13] -0.452% | Potency [10] | Potency [8]

CC(C)=CCOC(=O)c1ccccc1
inactive: Potency [1] | Potency [2] | Potency [3] | outcome [4] | Potency [9] | Potency [6] | Potency [10] | Potency [11] | Potency [8]

CCOC(=O)c1ncn2c1CN(C)C(=O)c1cc(F)ccc1-2
inactive: Potency [1] | Potency [2] | Potency [3] | outcome [4] | Potency [5] | Potency [6] | Potency [10] | Potency [8]

On1nnc2ccccc21
active: Potency [6] 35.6 µM
inactive: Potency [1] | Potency [2] | Potency [3] | outcome [4] | Potency [5] | Potency [10] | Potency [11] | Potency [8] | Potency [12]

Oc1cn2c(n1)Nc1ccc(Cl)c(Cl)c1C2
inactive: activity change, negative = cytotoxicity [1] -3.42% [at 19 µM] | caspase activation [2] 0.135% [at 19 µM] | activity change, negative = cytotoxicity [3] -2.03% [at 19 µM] | caspase-3/7 activation [4] -0.902% [at 19 µM] | activity change, negative = cytotoxicity [5] 6.29% [at 19 µM] | max activation [13] 0.479% | Potency [14] | Potency [15] | activity change, negative = inhibition [10] 3% [at 23.6 µM] | activity change, negative = inhibition [8] -1.03% [at 15.8 µM]
active: Potency [7] 2.81 µM

CC(=O)Nc1ccc(S(=O)(=O)Cl)cc1
inactive: Potency [1] | Potency [2] | Potency [3] | outcome [4] | Potency [9] | Potency [6] | Potency [11] | Potency [7] | Potency [12]

BrCc1cccc(Oc2ccccc2)c1
active: Potency [9] 61.1 µM | Potency [6] 35.6 µM | Potency [10] 7.96 µM | Potency [11] 79.6 µM | Potency [7] 39.9 µM
inactive: Potency [1] | Potency [2] | Potency [3] | outcome [4] | Potency [8] | Potency [12]

COc1ccc2nc(SCc3ncc(C)c(OC)c3C)[nH]c2c1
active: Potency [6] 27.5 µM | Potency [10] 2.19 µM | Potency [11] 13.8 µM | Potency [7] 15.5 µM
inactive: Potency [1] | Potency [2] | Potency [3] | outcome [4] | Potency [5] | Potency [8]

C=C(C)C(=O)OCCN(CC)CC
active: Potency [7] 35.5 µM
inactive: Potency [1] | Potency [2] | Potency [3] | outcome [4] | Potency [5] | Potency [6] | Potency [10] | Potency [11] | Potency [12]

NNc1nnc(NN)c2ccccc12
inactive: Potency [1] | Potency [2] | Potency [3] | outcome [4] | Potency [9] | Potency [14] | Potency [15] | Potency [10] | Potency [8]
active: Potency [11] 34.7 µM | Potency [7] 36.3 µM

C[Si](C)=O
inactive: activity change, negative = cytotoxicity [1] 7.41% [at 8.39 µM] | caspase activation [2] 0.773% [at 8.39 µM] | activity change, negative = cytotoxicity [3] 1.4% [at 8.39 µM] | caspase-3/7 activation [4] 0.203% [at 8.39 µM] | activation [9] 16.2% [at 8.39 µM] | activity change, negative = inhibition [6] -1.51% [at 10.5 µM] | activity change, negative = inhibition [10] -11.8% [at 10.5 µM] | activity change, negative = inhibition [11] -9.3% [at 10.5 µM] | activity change, negative = inhibition [7] -21% [at 10.5 µM] | activity change, negative = inhibition [8] 1.17% [at 6.97 µM] | activity change, negative = inhibition [12] -1.04% [at 10.5 µM]

Cc1c(I)c(=O)n(-c2ccccc2)n1C
inactive: Potency [1] | Potency [2] | Potency [3] | outcome [4] | Potency [9] | max activation [13] -0.919% | Potency [15] | Potency [6] | Potency [10] | Potency [8]

CC(C)NCC(O)COc1cccc2[nH]ccc12 (centres undefined)
inactive: Potency [1] | Potency [2] | Potency [3] | outcome [4] | Potency [5] | Potency [8]

FC(F)(F)c1ccccc1-n1ccnc1
active: Potency [6] 2.19 µM | Potency [10] 5.49 µM | Potency [7] 5.49 µM
inactive: Potency [1] | Potency [2] | Potency [3] | outcome [4] | Potency [5]

CCNC(=O)C1CC(C)CCC1C(C)C (centres undefined)
inactive: Potency [1] | Potency [2] | Potency [3] | outcome [4] | Potency [5] | Potency [6] | Potency [8]
active: Potency [10] 17.8 µM | Potency [12] 17.8 µM

CCOC(=O)CC(=O)c1ccccc1
active: Potency [10] 39.9 µM | Potency [11] 35.6 µM | Potency [7] 28.3 µM
inactive: Potency [1] | Potency [2] | Potency [3] | outcome [4] | Potency [5] | Potency [8] | Potency [12]
